ALDH1A1 block: ALDH1A1 (human) enzyme inhibition; actives 7.3% (n = 220,000); Purified ALDH1A1, NADH fluorescence, propionaldehyde substrate; P00352; Potency, µM (highest dose often 75.3 µM), usual class: inhibitors; active = well fitted inhibition curve with a large enough effect, not every such curve was filed as active; inconclusive = small, poorly fitted or top-dose-only effect, or another doubt; inactive = no such curve, though single readings can be large or run the other way
12-hLO inh: 12-hLO (ALOX12) enzyme inhibition. P18054. actives 0.12% (n = 150,000). purified 12-hLO, xylenol orange hydroperoxide absorbance. Potency, µM (top dose mostly 57.1 µM), most hits filed as inhibitors; note: nearly all actives have a fitted effect of over 55% in size
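Hydroperoxide formation by human 12-lipoxygenase from 40 uM arachidonic acid was followed colorimetrically via ferric-xylenol orange complex, using the 573/405 nm absorbance ratio. Enzyme concentration was 150 nM, with 30 min reaction at room temperature.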
HPGD inh: HPGD (human) dehydrogenase inhibition | purified HPGD, NADH fluorescence kinetic, PGE2 substrate | Potency, µM, actives largely listed as inhibitors | actives 4.3% (n = 150,000) | AID 894; active = well fitted inhibition curve with a large enough effect, not every such curve was filed as active; inconclusive = small, poorly fitted or top-dose-only effect, or another doubt; inactive = no such curve, though single readings can be large or run the other way
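20 nM HPGD preincubated 15 min at room temperature with compound in 50 mM Tris-HCl pH 8, 0.01% Tween 20. Started with 1 mM NAD+ and 30 uM prostaglandin E2; NADH fluorescence (360/450 nm) read 5 times over 30-s intervals, last minus first.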
GLA inh pH 4.5: alpha-galactosidase A (human) inhibition, pH 4.5; P06280; purified enzyme, 4-MU-alpha-Gal fluorescence, pH 4.5; activity change, negative = inhibition, % at 105 µM; 230,000 tested, under 10 active
Target sequence (P06280 whole entry, looked up): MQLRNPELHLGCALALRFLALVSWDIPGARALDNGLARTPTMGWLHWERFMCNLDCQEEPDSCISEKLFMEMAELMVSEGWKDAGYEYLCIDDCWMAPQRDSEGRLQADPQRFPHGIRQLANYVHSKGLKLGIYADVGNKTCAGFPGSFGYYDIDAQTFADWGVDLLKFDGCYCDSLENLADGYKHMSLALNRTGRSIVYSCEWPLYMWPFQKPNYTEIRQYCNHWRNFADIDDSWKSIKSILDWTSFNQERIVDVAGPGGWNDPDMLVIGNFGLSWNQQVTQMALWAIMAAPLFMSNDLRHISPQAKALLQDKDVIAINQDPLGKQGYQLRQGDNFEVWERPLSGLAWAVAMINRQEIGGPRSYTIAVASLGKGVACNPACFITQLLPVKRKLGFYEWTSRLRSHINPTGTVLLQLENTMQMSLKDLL
aGal spleen mod: inhibitors or activators of human alpha-galactosidase in spleen homogenate; P06280; Potency, µM (series often up to 80 µM), actives largely listed as inhibitors; human spleen homogenate, 4MU-alpha-Gal fluorescence, 40 min; actives 0.008% (n = 240,000); AID 2107
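Spleen homogenate 1 ug + cpd (titration) + 4-MU-alpha-D-galactopyranoside 1 mM; 37C 40 min; 50 mM citrate/phosphate pH 5.0, 0.01% Tween-20; stop pH 10; fluorescence 365/440; AC50 via Hill.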
PNC assembly inh: perinucleolar compartment assembly inhibition. PC3M PTB-GFP, PNC prevalence imaging, 16 h; active compounds read low. actives 3.1% (n = 140,000). activity change (PNC), negative = inhibition, % at 10 µM;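 active = readout at or below -70, meaning at least 70% loss of cells showing the perinucleolar compartment, a nuclear body marking cancer cells; inconclusive = readout between -30 and a set limit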
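Read-out is percentage of cells bearing a perinucleolar compartment, from automated 20x imaging of fixed, Hoechst-stained PC3M PTB-GFP cells. Cells were seeded 4 h, then exposed 16 h to compound (23 nl of library stock) in duplicate plates.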
A number is an active result; - = inactive; ? = inconclusive; . = no result shown; ! = not active in a repeat; [ ] = remark or other dose. This is a sample that favours compounds with a hit; in the whole collection about 10% have one here. Unless noted, calls come from the whole dose curve; as a rule, active = well fitted curve in the direction sought with a large enough effect; inconclusive = small, poorly fitted or top-dose-only effect, or another doubt; inactive = no such curve, though single readings can be large; an effect the other way counts as inactive or inconclusive.

SMILES	ALDH1A1 block	12-hLO inh	HPGD inh	GLA inh pH 4.5	aGal spleen mod	PNC assembly inh
CN=C(N)/N=C(\N)Nc1cc2ccccc2c2ccccc12	-[13.5 µM]	-[11.4 µM]	-	.	.	.
Cc1ccc2nc(SCC(=O)Nc3cc(C)on3)[nH]c2c1	-	-	-	-	-	-
Cc1noc(NS(=O)(=O)c2ccc(N/C=C/C(=O)c3ccc(F)cc3)cc2)c1C	-	.	.	-	-	.
O=c1c2ccccc2nc(-c2ccccc2)n1CCN1CCOCC1	13µM	-	-	-	-	-
C/C(=N\NC(=O)Cc1cccn1C)c1ccco1	.	.	.	-	-	.
O=C1S/C(=C\C=C\c2ccco2)C(=O)N1c1ccccc1	20µM	-	-	-	-	-
O=C(CCCc1nc(-c2ccccc2)no1)Nc1cccnc1	-	-	-	-	-	-
COc1ccc2cc3c(N)c(C(=O)N4CCCC4)sc3nc2c1	?	-	?	-	-	?
CC(C)c1ccc(NC(=O)CSc2n[nH]c(=O)n2-c2ccc3c(c2)OCCO3)cc1	11µM	.	.	-	-	.
CC(C)(C)c1ccc(C(=O)NC(=S)NCC2CCCO2)cc1 (configuration not stated)	?	?	.	-	-	-
N#CCSc1nc2[nH]ncc2c(=O)n1-c1ccccc1Br	?	?	?	.	-	-
O=C(C1CCCN(S(=O)(=O)c2ccc(Br)s2)C1)N1CCCCCC1 (configuration not stated)	5.62µM	-	-	-	-	-
Cc1c(N/C=C(\Cl)C(=O)C(F)(F)F)c(=O)n(-c2ccccc2)n1C	32µM	.	.	-	-	.
COCC(C)n1c(SCC(=O)N2CCc3ccccc3C2)nc2ccccc2c1=O (configuration not stated)	-	-	-	-	-	-121.5
COC(=O)C1=C(C)N(Cc2ccco2)C(=O)/C1=C\c1ccc([N+](=O)[O-])cc1	15µM	.	.	-	-	.
Cn1c(=O)[nH]c(=O)c2c1nc(N1CCC(Cc3ccccc3)CC1)n2Cc1ccccc1	10µM	-	-	-	-	-
CCOc1ccc(NC(=S)NC(=O)/C=C/c2ccc(OC)c(OC)c2)c([N+](=O)[O-])c1	-	-	22µM	-	-	-
O=c1c(-c2ccc(Cl)cc2)nc2cnc(Nc3ccccc3)nc2n1C[C@H]1CCCO1	?	.	.	.	-	.
COc1ccc(-c2nc(O)c3cnccn23)cc1	-	-	-	-	-	-
CC(=O)Nc1ccc(Cl)c(C(N)=O)c1	-	-	-	-	-	-
CCOC(=O)CSc1n[nH]c(-c2ccco2)n1	-	-	?	-	-	-
Cc1cccc(Cc2c(C)nc3nc(SCC(=O)NCc4ccco4)nn3c2C)c1	25µM	-	16µM	-	-	-
Cc1ccc(C(=O)Nc2ncc(Cc3ccc(F)cc3)s2)o1	?	-	?	-	-	-
CC1=NN(c2ccccc2)C(=O)/C1=C/c1ccc[nH]1	-	-	-	-	-	-
Cc1cc(C)c(S(C)(=O)=O)c(Oc2ccc(C(C)(C)C)cc2)n1	16µM	-	-	-	-	-
SMILES	ALDH1A1 block	12-hLO inh	HPGD inh	GLA inh pH 4.5	aGal spleen mod	PNC assembly inh
COc1ccc(CNC(=O)CSc2nc3[nH]ncc3c(=O)n2-c2ccccc2Br)cc1	15.8µM	.	.	-	-	.
Cn1nccc1/C=C(/C#N)S(=O)(=O)c1ccccc1	-	-	-	-	-	?
COc1cc(CC(=O)O)ccc1O	25µM!	-	-	-	-	.
Cc1cc(C)n2nc(SCC(=O)Nc3ccccc3)nc2n1	-	.	.	-	-	.
N=C1/C(=C\c2ccc(SCc3ccccc3)o2)C(=O)N=C2SC=NN12	-	.	.	-	-	.
Cn1c(=O)c2c(nc(SCc3cccnc3)n2Cc2ccc(F)cc2)n(C)c1=O	?	-	39.8µM	-	-	-
O=S(=O)(Nc1nccs1)c1ccc(F)cc1	-	.	.	-	-	.
O=[N+]([O-])O[C@H]1CO[C@H]2[C@@H]1OC[C@H]2O	-	-[0.00818 µM]	-	-	-	.
COc1cccc([C@@H]2Oc3ccc(Br)cc3C(=O)[C@H]2OC(=O)Nc2ccc(OC(F)F)cc2)c1	-	.	-	-	-	.
